Legend:
Test in all cases: log2 ratio of Biotin-Ahx-Ub-VS probe labelling (fragment/DMSO); higher = less target engagement (more negative = stronger competition), active = hit call of the paper (q ≤ 0.05, log2 ratio ≤ -1)
Settings in all cases: compound concentration: 200 uM; treatment time: 3 h
USP9X = USP9X (UniProt Q93008)
Method in brief: (§1)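 HEK293T lysate in Tris/CHAPS/IGEPAL buffer with protease inhibitors (495 µg per sample) was given fragment at 200 µM or vehicle for 3 h, in triplicate. It then received Biotin-Ahx-Ub-VS at 0.5 µM final for 1 h. Labelled DUBs were NeutrAvidin-enriched, digested with LysC and trypsin, and run by diaPASEF LC-MS/MS. Values are average log2 fragment/vehicle ratios by unpaired t-test on global-median-normalised Spectronaut quantities of proteins with ≥2 unique peptides.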

UniProt O00487 = biological target: UniProt O00487
Method in brief: as §1

UniProt O00507 = biological target: UniProt O00507
Method in brief: as §1

UniProt P51784 = biological target: UniProt P51784
Method in brief: as §1

UniProt Q5T2D3 = biological target: T1, UniProt Q5T2D3
T1 sequence (whole entry): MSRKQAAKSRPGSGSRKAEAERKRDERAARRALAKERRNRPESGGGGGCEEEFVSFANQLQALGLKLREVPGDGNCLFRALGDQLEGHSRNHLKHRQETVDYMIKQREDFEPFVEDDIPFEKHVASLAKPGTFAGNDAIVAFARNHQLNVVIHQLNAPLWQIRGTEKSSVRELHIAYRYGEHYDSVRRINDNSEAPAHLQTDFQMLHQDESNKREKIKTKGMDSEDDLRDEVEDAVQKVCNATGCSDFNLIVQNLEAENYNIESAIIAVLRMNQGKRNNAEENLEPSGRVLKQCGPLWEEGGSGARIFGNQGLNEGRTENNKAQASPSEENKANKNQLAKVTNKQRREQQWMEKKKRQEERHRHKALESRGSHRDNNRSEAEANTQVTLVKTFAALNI
Method in brief: as §1

UniProt Q8TE49 = biological target: T2, UniProt Q8TE49
T2 sequence (whole entry): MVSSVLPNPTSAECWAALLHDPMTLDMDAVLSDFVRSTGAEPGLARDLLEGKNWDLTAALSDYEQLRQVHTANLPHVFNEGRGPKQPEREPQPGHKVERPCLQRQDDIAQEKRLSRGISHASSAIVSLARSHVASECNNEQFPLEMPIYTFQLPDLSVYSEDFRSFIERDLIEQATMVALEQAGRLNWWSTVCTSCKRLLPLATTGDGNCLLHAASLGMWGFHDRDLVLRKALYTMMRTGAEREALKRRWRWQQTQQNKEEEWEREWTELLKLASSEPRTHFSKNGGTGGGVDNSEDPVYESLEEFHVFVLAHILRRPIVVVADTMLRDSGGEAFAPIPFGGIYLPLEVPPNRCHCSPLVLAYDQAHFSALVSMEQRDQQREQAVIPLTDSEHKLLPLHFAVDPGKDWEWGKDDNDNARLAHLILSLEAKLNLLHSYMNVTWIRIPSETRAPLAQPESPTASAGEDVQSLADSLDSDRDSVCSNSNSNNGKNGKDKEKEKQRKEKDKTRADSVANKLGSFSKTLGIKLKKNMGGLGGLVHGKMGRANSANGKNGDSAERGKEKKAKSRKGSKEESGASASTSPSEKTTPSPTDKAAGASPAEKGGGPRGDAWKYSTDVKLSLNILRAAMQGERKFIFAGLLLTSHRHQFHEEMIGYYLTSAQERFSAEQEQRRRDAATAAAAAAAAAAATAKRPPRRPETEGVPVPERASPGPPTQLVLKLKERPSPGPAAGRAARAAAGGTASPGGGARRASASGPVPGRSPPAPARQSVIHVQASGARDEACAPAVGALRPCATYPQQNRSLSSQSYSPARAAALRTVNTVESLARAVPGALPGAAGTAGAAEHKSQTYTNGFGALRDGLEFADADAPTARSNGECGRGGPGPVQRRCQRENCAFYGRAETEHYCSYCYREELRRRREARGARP
Method in brief: as §1

UniProt Q9P2H5 = biological target: T3, UniProt Q9P2H5
T3 sequence (whole entry): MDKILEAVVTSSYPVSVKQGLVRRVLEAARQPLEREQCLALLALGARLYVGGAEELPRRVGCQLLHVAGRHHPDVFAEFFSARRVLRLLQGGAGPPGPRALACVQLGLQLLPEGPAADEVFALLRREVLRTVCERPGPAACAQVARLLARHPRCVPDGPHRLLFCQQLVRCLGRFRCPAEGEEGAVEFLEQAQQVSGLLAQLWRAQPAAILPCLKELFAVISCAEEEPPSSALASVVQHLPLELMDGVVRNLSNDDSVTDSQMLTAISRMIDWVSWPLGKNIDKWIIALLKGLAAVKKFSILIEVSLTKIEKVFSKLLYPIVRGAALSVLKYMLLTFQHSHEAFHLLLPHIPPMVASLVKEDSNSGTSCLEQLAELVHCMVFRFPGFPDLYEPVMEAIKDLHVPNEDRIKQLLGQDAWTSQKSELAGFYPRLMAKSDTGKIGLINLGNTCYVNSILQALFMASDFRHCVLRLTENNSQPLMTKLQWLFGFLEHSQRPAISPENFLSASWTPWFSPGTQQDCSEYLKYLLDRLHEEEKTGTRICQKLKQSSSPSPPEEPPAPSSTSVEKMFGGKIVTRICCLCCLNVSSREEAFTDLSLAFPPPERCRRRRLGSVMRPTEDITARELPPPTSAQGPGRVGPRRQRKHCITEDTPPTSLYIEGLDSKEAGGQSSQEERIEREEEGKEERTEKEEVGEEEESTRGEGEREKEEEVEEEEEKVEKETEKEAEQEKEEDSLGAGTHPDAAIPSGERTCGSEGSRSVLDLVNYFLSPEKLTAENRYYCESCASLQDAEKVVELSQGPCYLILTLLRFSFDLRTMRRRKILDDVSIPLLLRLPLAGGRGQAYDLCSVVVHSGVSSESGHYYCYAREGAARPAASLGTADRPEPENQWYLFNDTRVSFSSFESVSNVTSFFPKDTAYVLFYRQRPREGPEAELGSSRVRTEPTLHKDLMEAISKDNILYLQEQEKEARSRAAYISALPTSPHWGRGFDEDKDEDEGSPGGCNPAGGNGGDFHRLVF
Method in brief: as §1

UniProt Q9UGI0 = biological target: T4, UniProt Q9UGI0
T4 sequence (whole entry): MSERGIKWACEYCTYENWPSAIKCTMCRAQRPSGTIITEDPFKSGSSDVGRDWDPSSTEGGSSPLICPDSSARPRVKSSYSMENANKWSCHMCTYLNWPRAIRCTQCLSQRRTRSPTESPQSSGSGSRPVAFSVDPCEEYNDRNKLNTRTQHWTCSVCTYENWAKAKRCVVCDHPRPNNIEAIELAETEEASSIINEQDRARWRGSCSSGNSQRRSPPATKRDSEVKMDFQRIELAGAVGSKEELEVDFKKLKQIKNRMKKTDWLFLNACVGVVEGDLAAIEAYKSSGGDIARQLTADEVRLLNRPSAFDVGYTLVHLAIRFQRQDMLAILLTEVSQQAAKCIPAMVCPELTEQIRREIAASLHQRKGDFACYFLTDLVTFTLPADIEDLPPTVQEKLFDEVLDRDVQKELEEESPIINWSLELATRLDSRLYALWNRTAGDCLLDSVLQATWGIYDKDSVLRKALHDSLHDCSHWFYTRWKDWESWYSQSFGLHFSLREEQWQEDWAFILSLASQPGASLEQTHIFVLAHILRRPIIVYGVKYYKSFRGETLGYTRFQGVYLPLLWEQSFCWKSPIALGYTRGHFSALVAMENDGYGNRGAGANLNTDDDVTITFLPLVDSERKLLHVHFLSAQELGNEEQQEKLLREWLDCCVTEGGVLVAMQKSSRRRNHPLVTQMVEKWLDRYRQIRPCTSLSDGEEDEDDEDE
Method in brief: as §1

YOD1 = biological target: T5, YOD1 (UniProt Q5VVQ6)
T5 sequence (whole entry): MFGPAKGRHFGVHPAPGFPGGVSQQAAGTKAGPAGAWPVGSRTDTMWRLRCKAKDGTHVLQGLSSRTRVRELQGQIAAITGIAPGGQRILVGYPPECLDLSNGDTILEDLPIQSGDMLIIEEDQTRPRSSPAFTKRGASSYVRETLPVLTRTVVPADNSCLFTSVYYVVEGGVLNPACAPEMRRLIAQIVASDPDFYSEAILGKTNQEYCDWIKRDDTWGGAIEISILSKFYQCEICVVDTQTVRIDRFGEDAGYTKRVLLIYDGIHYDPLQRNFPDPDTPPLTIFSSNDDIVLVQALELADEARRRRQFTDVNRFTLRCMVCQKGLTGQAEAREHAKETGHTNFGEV
Method in brief: as §1

Measured: log2 ratio of Biotin-Ahx-Ub-VS probe labelling

UniProt O00487, sequence (O00487 whole entry): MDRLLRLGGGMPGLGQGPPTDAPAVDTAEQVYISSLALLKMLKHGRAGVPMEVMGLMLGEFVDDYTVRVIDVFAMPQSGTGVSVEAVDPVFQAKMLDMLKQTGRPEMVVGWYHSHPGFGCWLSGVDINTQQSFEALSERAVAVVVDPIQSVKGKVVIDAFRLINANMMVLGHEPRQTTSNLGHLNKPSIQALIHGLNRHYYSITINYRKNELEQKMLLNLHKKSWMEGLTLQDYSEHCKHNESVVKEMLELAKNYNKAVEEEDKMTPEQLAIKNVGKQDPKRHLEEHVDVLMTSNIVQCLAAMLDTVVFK
USP9X, sequence (Q93008 whole entry, the tested form may be a part): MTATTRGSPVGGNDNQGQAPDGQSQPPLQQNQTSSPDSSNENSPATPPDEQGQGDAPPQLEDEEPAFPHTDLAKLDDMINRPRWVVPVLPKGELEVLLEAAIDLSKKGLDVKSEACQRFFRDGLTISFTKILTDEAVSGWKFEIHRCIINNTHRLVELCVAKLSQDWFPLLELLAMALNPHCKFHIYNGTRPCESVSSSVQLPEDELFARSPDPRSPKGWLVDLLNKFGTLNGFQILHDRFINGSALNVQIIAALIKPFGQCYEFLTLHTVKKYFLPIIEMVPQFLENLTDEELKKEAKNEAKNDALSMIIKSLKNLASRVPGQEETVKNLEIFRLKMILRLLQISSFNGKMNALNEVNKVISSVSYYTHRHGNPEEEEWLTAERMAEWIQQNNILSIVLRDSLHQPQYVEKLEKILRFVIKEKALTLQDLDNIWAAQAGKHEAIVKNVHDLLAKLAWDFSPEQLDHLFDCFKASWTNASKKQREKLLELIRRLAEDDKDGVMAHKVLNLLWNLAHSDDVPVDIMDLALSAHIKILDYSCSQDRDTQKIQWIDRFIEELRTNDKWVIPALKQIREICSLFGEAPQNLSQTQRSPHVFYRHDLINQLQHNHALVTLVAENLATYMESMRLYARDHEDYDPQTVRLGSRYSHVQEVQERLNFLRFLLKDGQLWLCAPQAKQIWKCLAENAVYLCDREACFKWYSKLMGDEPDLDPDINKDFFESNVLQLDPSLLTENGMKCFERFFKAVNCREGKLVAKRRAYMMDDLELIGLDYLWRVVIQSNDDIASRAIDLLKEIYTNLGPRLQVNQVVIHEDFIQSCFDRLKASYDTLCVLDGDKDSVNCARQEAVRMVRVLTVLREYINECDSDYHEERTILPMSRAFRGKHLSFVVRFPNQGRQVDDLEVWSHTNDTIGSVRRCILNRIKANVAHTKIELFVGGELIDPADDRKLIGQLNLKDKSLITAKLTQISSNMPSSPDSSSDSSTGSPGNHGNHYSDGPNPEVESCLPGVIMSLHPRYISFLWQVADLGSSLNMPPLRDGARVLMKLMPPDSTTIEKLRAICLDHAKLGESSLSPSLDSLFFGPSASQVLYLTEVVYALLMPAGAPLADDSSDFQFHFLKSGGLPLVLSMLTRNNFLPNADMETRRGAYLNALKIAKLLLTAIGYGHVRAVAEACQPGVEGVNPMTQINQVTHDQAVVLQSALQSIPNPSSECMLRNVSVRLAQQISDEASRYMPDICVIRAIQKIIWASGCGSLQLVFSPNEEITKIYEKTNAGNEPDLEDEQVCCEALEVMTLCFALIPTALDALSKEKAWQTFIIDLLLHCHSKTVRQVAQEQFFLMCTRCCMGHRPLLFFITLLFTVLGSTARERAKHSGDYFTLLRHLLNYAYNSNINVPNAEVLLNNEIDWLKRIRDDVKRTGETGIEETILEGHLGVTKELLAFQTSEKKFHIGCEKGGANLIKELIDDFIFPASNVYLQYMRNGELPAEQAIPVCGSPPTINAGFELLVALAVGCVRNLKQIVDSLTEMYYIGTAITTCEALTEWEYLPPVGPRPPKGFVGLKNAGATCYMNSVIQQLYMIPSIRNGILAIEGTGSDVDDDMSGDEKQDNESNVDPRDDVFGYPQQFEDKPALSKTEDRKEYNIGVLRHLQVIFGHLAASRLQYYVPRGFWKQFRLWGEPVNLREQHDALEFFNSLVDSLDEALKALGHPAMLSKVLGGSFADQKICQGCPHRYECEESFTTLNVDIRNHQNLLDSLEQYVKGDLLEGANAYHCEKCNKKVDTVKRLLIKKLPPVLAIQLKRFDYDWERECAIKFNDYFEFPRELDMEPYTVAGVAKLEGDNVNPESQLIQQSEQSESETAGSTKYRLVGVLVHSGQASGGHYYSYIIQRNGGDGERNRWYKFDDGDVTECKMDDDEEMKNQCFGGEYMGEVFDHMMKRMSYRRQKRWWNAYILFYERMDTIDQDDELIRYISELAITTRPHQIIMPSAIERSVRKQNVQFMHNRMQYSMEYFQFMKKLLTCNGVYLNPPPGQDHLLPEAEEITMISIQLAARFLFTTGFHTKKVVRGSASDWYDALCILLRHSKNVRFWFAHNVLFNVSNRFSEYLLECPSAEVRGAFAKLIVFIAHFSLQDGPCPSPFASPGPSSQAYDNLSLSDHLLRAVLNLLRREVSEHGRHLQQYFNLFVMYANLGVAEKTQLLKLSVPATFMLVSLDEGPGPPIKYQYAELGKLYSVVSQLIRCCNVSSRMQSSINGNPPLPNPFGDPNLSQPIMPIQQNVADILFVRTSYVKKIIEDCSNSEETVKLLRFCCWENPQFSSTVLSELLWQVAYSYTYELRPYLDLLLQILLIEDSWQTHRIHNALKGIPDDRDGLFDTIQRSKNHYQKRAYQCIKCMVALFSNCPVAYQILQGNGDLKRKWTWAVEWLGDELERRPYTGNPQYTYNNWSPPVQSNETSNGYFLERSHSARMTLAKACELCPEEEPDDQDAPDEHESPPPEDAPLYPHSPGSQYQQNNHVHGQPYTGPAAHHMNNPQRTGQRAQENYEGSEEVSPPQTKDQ
UniProt P51784, sequence (P51784 whole entry): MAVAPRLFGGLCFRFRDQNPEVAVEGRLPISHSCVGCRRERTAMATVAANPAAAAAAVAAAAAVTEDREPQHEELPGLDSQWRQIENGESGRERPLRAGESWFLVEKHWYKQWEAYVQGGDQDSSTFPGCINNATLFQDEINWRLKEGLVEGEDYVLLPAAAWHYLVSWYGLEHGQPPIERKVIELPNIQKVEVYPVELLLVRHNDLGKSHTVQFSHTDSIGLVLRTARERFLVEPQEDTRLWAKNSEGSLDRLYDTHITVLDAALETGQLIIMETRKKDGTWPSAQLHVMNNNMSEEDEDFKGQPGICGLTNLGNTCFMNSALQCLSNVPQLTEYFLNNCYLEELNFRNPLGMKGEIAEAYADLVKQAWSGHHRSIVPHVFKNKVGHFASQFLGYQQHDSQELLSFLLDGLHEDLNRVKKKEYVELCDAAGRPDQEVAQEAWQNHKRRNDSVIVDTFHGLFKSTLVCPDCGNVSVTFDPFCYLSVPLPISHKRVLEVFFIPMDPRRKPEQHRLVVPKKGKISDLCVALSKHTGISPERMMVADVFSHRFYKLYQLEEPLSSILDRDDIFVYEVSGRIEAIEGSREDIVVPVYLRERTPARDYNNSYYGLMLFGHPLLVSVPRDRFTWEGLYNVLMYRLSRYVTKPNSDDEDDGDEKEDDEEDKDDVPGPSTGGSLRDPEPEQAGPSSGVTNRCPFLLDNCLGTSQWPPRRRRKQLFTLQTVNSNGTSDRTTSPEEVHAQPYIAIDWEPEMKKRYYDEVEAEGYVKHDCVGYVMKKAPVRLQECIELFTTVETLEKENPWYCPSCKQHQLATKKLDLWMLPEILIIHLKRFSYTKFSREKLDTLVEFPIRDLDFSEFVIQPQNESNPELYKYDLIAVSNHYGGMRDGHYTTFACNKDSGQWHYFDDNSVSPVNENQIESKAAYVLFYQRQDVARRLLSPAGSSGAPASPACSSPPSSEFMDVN

Cl.O=C(CCl)NCc1cc2c(nc1O)CCCC2
inactive: USP9X -0.309 | UniProt O00487 -0.0291 | UniProt O00507 -0.0624 | UniProt P51784 0.0791 | UniProt Q5T2D3 -0.333 | UniProt Q8TE49 -0.515 | UniProt Q9P2H5 -0.244 | UniProt Q9UGI0 -0.421 | YOD1 -0.158

— the supplement of paper PMC11732987, “Enantioselective OTUD7B fragment discovery through chemoproteomics screening and high-throughput optimisation” (Communications Chemistry, 2025)
